Screening data: PubChem, National Center for Advancing Translational Sciences (NCATS)
Shown are actives, neighbours in structure and some others; about 19% of the full set was active somewhere.
HT1080 IDH1KD tx: qHTS for induction of synthetic lethality in tumor cells producing 2HG: qHTS for the HT-1080-IDH1KD cell line | 360,000 tested, 2% active | AID 686971, 2013 | HT-1080 IDH1 knockdown viability, ATP luminescence, 48 h | Potency, µM (top dose mostly 46.1 µM), without a hit: at the top dose activity, negative = toxicity, actives largely listed as cytotoxic;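 note: potency is the fitted concentration of half-maximal effect; 0% = DMSO wells and -100% = cell-free medium wells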
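% activity derives from luminescence (CellTiter-Glo), normalised to DMSO and no-cell wells. HT-1080-IDH1KD cells, 750/well, had 48 h compound exposure at 37 °C.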
HT1080-NT tox: qHTS for induction of synthetic lethality in tumor cells producing 2HG: qHTS for the HT-1080-NT fibrosarcoma cell line; HT-1080-NT fibrosarcoma viability, CellTiter-Glo ATP luminescence, 48 h; 360,000 tested, 1.6% active; AID 686970, 2013; Potency, µM (doses to about 46.1 µM), for inactives: at the top dose activity, negative = less viability, usual class: cytotoxic;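 note: NT is the 2HG producing partner of a matched IDH1 knockdown line; potency is the fitted concentration of half-maximal effect; 0% = DMSO-treated cells and -100% = media-only wells without cells; nearly all actives have a fitted effect of over 55% in size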
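Fibrosarcoma NT cells, 750 per well in 5% FBS RPMI, were exposed to compound for 48 hours. Viability: CellTiter-Glo luminescence.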
TDP1 cell CPT: qHTS for Inhibitors of human tyrosyl-DNA phosphodiesterase 1 (TDP1): qHTS in cells in presence of CPT; chicken DT40 Tdp1-/-;hTDP1 cells + 20 nM CPT, ATP luminescence, 48 h; Potency, µM (doses to about 46.2 µM), inactives show at the highest dose activity change, negative = growth inhibition, usual class: inhibitors; 420,000 tested, 12% active; note: potency is the fitted concentration of half-maximal effect; nearly all actives have a fitted effect of over 55% in size
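Cell growth measured by CellTiter-Glo luminescence after a minimum 48 h, 37 C compound exposure with 20 nM CPT in Tdp1-knockout DT40 cells stably expressing hTDP1, seeded 400/well; qHTS titration format.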
TDP1 cell noCPT: qHTS for Inhibitors of human tyrosyl-DNA phosphodiesterase 1 (TDP1): qHTS in cells in absence of CPT; DT40 Tdp1-/- hTDP1 cells, no CPT, ATP luminescence, 48 h; Potency, µM (series often up to 46.2 µM), for inactives: at the highest dose activity change, negative = growth inhibition, usual class: inhibitors; 420,000 tested, 15% active; note: potency is the fitted concentration of half-maximal effect; nearly all actives have a fitted effect of over 55% in size
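Readout: luminescence from CellTiter-Glo after 30 min in the dark at RT. Cells: DT40 Tdp1-/- with stable hTDP1, 400/well. Exposure: compounds alone, ≥48 hr, 37 °C.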
uPA generation: qHTS for Inhibitors of Cell Surface uPA Generation; Potency, µM (top dose mostly 38.3 µM), for the others: at the highest dose activity change, negative = inhibition, usual class: inhibitors; 330,000 tested, 0.31% active; AID 540303, 2011; cell surface uPA generation assay, qHTS; active = well fitted inhibition curve with a large enough effect; inconclusive = small, poorly fitted or top-dose-only effect; inactive = no such curve, though single readings can be large or run the other way; tested in mouse RAW 264.7 cells; note: potency is the fitted concentration of half-maximal effect; nearly all actives have a fitted effect of over 55% in size
IL-1B inflam inh: qHTS for Inhibitors of Inflammasome Signaling: IL-1-beta AlphaLISA Primary Screen. 360,000 tested, 4.7% active. THP-1 LPS/ATP IL-1B secretion, AlphaLISA, 16 h; active compounds read low. activity change, % at 57.5 µM; in the data active = activity change below about -50%; inconclusive = mostly about -30% to -49%
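Secreted IL-1B measured by AlphaLISA bead assay after 16 h compound exposure of THP-1 cells; compounds (final up to 57.5 uM) added 1 h before LPS (250 ng/mL) and ATP (1.25 mM) stimulation; lower signal means less secretion.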
Active calls of the source: *; u = inconclusive; x = no result given; [ ] = remark or other dose. Unless noted, calls come from the whole dose curve; as a rule, active = well fitted curve in the direction sought with a large enough effect; inconclusive = small, poorly fitted or top-dose-only effect, or another doubt; inactive = no such curve, though single readings can be large; an effect the other way counts as inactive or inconclusive. Unless noted, % is set by controls: 0 for no effect and ±100 for the full control effect.

SMILES	HT1080 IDH1KD tx	HT1080-NT tox	TDP1 cell CPT	TDP1 cell noCPT	uPA generation	IL-1B inflam inh
O=C(Cn1c(=O)[nH]c2ccccc2c1=O)N1CCN(c2cccc(Cl)c2)CC1	10%	28%	-11%	-11%	-4%	13
COc1ccc(S(=O)(=O)Nc2ccccc2C(=O)NCc2ccco2)cc1	23%	22%	21µM*	u	3%	12
CC(C)(O)C#Cc1ccc(CN2CCCC(CO)(Cc3cccc(Cl)c3)C2)cc1 (centres undefined)	-24%	-24%	15µM*	15µM*	u	-3
CC1C/C(=N/Nc2nc3ccccc3[nH]2)CC(C)(C)C1 (centres undefined)	-1%	2%	21µM*	u	-16%	-3
CC1CC(C)CN(C(=O)COC(=O)c2ccc(S(=O)(=O)N(C)c3ccccc3)cc2)C1 (centres undefined)	0%	-3%	-26%	u	-8%	39
Cc1cc(N2CCN(C)CC2)nc2ccc(NC(=S)NCCCN3CCN(C)CC3)cc12	-5%	-3%	u	u	2%	-25
CCN(C(=O)CN1C(=S)NC(C)(C)CC1C)c1ccc(C)c(C)c1 (centres undefined)	2%	8%	15µM*	23µM*	0%	40
Cc1cccc(CSc2ncc(Cl)c(C(=O)Nc3sc4c(c3C#N)CCCC4)n2)c1	x	x	23µM*	5.8µM*	x	x
COc1cccc(-c2cnc3c(NC=O)cc(-c4ccc(OC)cc4OC)cn23)c1	u	u	0.015µM*	0.021µM*	x	47
COc1cc(=O)n2c(c1C(=O)NCc1ccc3c(c1)OCO3)CCN(C(=O)c1cccc(F)c1)CC2	x	x	0%	5%	x	x
Cc1cccc(CCN=c2c([N+](=O)[O-])nn(-c3ccccc3)n2O)c1	-8%	-3%	15µM*	u	u	u
FC(F)Oc1ccc(NC(=S)NCc2ccccc2)cc1	-13%	-9%	-27%	u	2%	-4
Cc1ccc(C(=O)Nc2cc3c(cc2N2CCCCC2)n(C)c(=O)n3C)cc1	21%	14%	-29%	1%	4%	60
O=C(NCc1ccco1)c1ccc(COc2ccccc2Cl)cc1	-14%	-13%	u	u	3%	-57*
O=c1c2ccccc2nc(-c2ccccc2)n1Cc1ccc(Cl)cc1	-17%	-20%	u	u	1%	-12
Cc1ccccc1Cc1c(C)nc2nc(SCC(=O)N(C)c3ccccc3)nn2c1C	x	x	23µM*	u	x	x
COc1ccc(C2c3[nH]c4ccccc4c3C[C@H]3C(=O)N(C4CCN(Cc5ccccc5)CC4)CC(=O)N23)cc1OC (some centres undefined)	-27%	u	21µM*	u	u	-24
Fc1ccccc1N1CCN(C2CCCN(Cc3cccc(C(F)(F)F)c3)C2)CC1 (centres undefined)	-4%	-25%	u	16µM*	-3%	4
CCc1nnc(NC(=O)CSc2nc3c(c(=O)n2CC)SC(C)C3)s1 (centres undefined)	8%	14%	18µM*	12µM*	-1%	38
O=C(NCCCNC(=O)c1cccnc1)c1ccc(Cl)cc1	14%	12%	5%	0%	0%	11
Clc1ccc(-c2ccc(CNCCSc3nnnn3-c3ccccc3)o2)cc1	x	x	u	-25%	x	x
CCOC(=O)C1(CCCc2ccccc2)CCN(CC(O)CO)CC1 (centres undefined)	-4%	-8%	-9%	u	-2%	0
CC(=O)c1ccc(-c2cc(F)cc3c2OC(CNC(=O)Cc2cn4ccsc4n2)C3)s1 (centres undefined)	x	x	2%[9.04 µM]	-23%	x	x
O=C(NCc1ccccc1)C(c1ccccc1F)n1c(=O)c(-c2ccco2)nc2ccccc21 (centres undefined)	0%	-4%	u	21µM*	x	-5
COc1ccccc1N1CCN(C(CNC(=O)C(=O)NCc2ccc(F)cc2)c2cccnc2)CC1 (centres undefined)	x	x	8.2µM*	5.8µM*	x	x
SMILES	HT1080 IDH1KD tx	HT1080-NT tox	TDP1 cell CPT	TDP1 cell noCPT	uPA generation	IL-1B inflam inh
COCCCNC(=O)c1ccccc1N(Cc1ccccc1)S(=O)(=O)c1ccc(OC)cc1	-3%	u	u	21µM*	u	53
C[C@H](CO)N1C[C@H](C)[C@H](CN(C)S(=O)(=O)c2cccc(F)c2)OCc2ccccc2-c2c(n(C)c3ccccc23)C1=O	u	u	10µM*	16µM*	x	-24
Cc1ccc(-c2nc(CS(=O)(=O)CC(=O)N3CCc4ccccc4C3)c(C)o2)cc1	-14%	2%	18µM*	21µM*	u	-17
CCCCCN(C(=O)CCC(=O)OCCOc1cccc(C)c1)c1c(N)n(CCCC)c(=O)[nH]c1=O	-10%	-5%	u	21µM*	-2%	-4
COc1cc(OC)cc(C(=O)Nc2cc3c(cc2N2CCCCC2)n(C)c(=O)n3C)c1	x	x	u	-8%	x	x
CC(NC(=O)C1CCN(Cc2ccccc2)CC1)c1cccc2ccccc12 (centres undefined)	u	u	u	u	x	-19
Cn1c(=O)c(-c2cc(F)cc(F)c2)nc2cnc(Oc3cccc(Cl)c3)nc21	x	x	6%	-8%	x	x
Cc1ccc(C(=O)NCCNC(=O)c2ccco2)cn1	10%	13%	2%	7%	-1%	22
C=CCN1c2ccccc2[C@]23C[C@@H](C(=O)OC)N(C(=O)c4cccs4)C2=NC(C(=O)OC)=C(C(=O)OC)[C@H]13	u	u	u	u	6.3µM*	52
CCOC(=O)C1=CCC(c2ccc(C#N)cc2)N(S(=O)(=O)c2ccc(C)cc2)C1 (centres undefined)	u	-26%	18µM*	16µM*	x	22
C=CCn1c(=O)c2ccccc2n2c(SCC(=O)Nc3cc(C)on3)nnc12	-1%	-9%	u	u	-2%	-26
